In PubChem BioAssay (EPA / NIEHS):
Results filed as inconclusive are left out. Activity calls are given as the source filed them. The calls were made as follows, unless noted: active = hit-call score of the fitted dose curve at least 0.9, where 1 is the maximum; inactive = score below 0.9.

Legend:
[1] = target: Transcription factor Sp1 (Homo sapiens) (UniProt P08047); test: ATG_Sp1_CIS: Attagene CIS-FACTORIAL HepG2 Assay for human Specificity Protein 1 (Sp1) (AID 2282961); details: HepG2 Sp1 cis-reporter transcription, actives raise or lower the signal
Method in brief: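 Measures mRNA induction of an Sp1-linked reporter in HepG2 cells 24 h post-dosing. Multiplexed reporters read by RT-PCR and capillary electrophoresis; DMSO serves as negative control and baseline.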

[2] = ATG_SREBP_CIS: Attagene CIS-FACTORIAL HepG2 Assay for human Sterol Regulatory Element Binding (SREBP) (AID 2282962); details: HepG2 Attagene cis-factorial SREBP reporter, mRNA; actives raise or lower the signal
Method in brief: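 HepG2 cells transiently transfected with multiplexed cis-promoter reporter units sensing endogenous transcription factors; reporter mRNA measured 24 h after dosing by RT-PCR, 6-FAM labeling, HpaI digestion and capillary electrophoresis. Bidirectional fit versus DMSO.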

[3] = target: Signal transducer and activator of transcription 3 (Homo sapiens) (UniProt P40763); test: ATG_STAT3_CIS: Attagene CIS-FACTORIAL HepG2 Assay for human Signal Transducer and Activator of Transcription 3 (STAT3) (AID 2282963); details: HepG2, Attagene cis-factorial STAT3 reporter transcription; actives raise or lower the signal
Method in brief: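 After a 24 h compound incubation, total RNA from MRTU-transfected HepG2 cells was converted to cDNA and reporter sequences PCR-amplified, labelled and profiled by capillary electrophoresis. Gain and loss of signal were referenced to DMSO.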

[4] = ATG_TA_CIS: Attagene CIS-FACTORIAL HepG2 Assay for human TA Basal Promoter (AID 2282964); details: HepG2 Attagene CIS-factorial TA basal promoter reporter; actives raise or lower the signal
Method in brief: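 Transfected HepG2, 24 h compound exposure; RNA → RT-PCR → FAM primer extension → HpaI cut → CE fluorescence. Gain/loss-of-signal fitted against DMSO negative control. Background-control readout.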

[5] = ATG_TCF_b_cat_CIS: Attagene CIS-FACTORIAL HepG2 Assay for human T-Cell-Factor with beta-catenin (TCF/b-cat) (AID 2282965); details: HepG2 TCF/beta-catenin cis-reporter transcription, actives raise or lower the signal
Method in brief: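 Endogenous transcription factor activity is captured through cis-promoter reporter constructs transiently introduced into human HepG2 liver cells. Induced reporter mRNA is measured after 24 h and fitted bidirectionally relative to DMSO.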

[6] = ATG_TGFb_CIS: Attagene CIS-FACTORIAL HepG2 Assay for human Transforming Growth Factor (TGF) (AID 2282967); details: HepG2 Attagene CIS TGFb reporter, mRNA transcription; actives raise or lower the signal
Method in brief: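 Readout: fluorescently labeled reporter cDNA fragments resolved by capillary electrophoresis after RT-PCR. Transfected HepG2 cells dosed for 24 h; endogenous TF activity at TGFB1-linked cis element; gain or loss fitted relative to DMSO.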

[7] = ATG_VDRE_CIS: Attagene CIS-FACTORIAL HepG2 Assay for human Vitamin D Receptor Element (VDRE) (AID 2282968); details: HepG2 VDRE cis-reporter transcription, actives raise or lower the signal
Method in brief: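 In transiently transfected HepG2 liver cells, gain or loss of reporter mRNA after 24 h exposure is scored relative to DMSO, using fluorescence detection by capillary electrophoresis of RT-PCR products.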

[8] = target: Nuclear receptor subfamily 1 group I member 3 (Homo sapiens) (UniProt Q14994); test: ATG_CAR_TRANS: Attagene TRANS-FACTORIAL HepG2 Assay for human Constitutive Androstane Receptor (CAR) (AID 2282969; active = hit-call score of the fitted dose curve at least 0.9, where 1 is the maximum;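 also: activators raise reporter mRNA above DMSO so AC50 marks induction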); details: HepG2 Attagene TRANS-FACTORIAL CAR reporter
Method in brief: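 Readout is reporter mRNA induction, quantified by fluorescent primer extension and capillary electrophoresis after RT-PCR. Cells were HepG2 transiently carrying chimeric NR-Gal4 constructs with GAL4-UAS reporters, treated for 24 h; activity scored upward from DMSO.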

[9] = ATG_TAL_CIS: Attagene CIS-FACTORIAL HepG2 Assay for human TAL Basal Promoter (AID 2282966); details: HepG2 Attagene cis-factorial TAL promoter reporter; actives raise or lower the signal;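 also: background control endpoint measuring basal TAL promoter reporter mRNA not a specific factor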
Method in brief: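 Readout: reporter mRNA, fluorescence by CE. System: HepG2, transient multi-reporter transfection, endogenous TF activity. Exposure: 24 h. Analysis: bidirectional, DMSO-normalized; background control.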

[10] = target: Estrogen receptor (Homo sapiens) (UniProt P03372); test: ATG_ERa_TRANS: Attagene TRANS-FACTORIAL HepG2 Assay for human Estrogen Receptor alpha (ERa) (AID 2282970; active = hit-call score of the fitted dose curve at least 0.9, where 1 is the maximum); details: HepG2 Attagene TRANS ERa GAL4 reporter, mRNA
Method in brief: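 Transactivation via ERa-Gal4 chimera in HepG2; 24 hour incubation; reporter mRNA detected by fluorescence RT-PCR and capillary electrophoresis.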

Measured: AC50

Chain of Transcription factor Sp1 (Homo sapiens) (P08047 whole entry, looked up): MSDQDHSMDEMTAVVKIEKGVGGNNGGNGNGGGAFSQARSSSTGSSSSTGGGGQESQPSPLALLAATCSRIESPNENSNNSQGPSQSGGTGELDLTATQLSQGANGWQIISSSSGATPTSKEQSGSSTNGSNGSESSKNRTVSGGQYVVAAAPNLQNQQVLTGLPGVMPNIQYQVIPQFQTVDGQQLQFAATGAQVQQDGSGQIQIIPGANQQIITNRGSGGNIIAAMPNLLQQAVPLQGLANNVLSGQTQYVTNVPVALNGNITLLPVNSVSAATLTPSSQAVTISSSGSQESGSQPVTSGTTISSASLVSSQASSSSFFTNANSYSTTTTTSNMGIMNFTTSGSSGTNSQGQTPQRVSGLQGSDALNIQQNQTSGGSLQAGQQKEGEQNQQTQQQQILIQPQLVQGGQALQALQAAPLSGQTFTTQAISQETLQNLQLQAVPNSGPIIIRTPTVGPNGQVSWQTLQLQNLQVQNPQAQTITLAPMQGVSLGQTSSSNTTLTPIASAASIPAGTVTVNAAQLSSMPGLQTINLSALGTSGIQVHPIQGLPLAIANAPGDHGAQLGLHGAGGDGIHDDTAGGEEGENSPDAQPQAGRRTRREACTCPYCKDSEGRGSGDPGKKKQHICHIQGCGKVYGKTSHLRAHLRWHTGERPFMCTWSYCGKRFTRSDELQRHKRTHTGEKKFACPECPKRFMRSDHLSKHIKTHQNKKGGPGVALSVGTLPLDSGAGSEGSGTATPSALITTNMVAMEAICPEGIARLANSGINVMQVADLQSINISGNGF
Chain of Estrogen receptor (Homo sapiens) (P03372 whole entry, looked up, the tested form may be a part): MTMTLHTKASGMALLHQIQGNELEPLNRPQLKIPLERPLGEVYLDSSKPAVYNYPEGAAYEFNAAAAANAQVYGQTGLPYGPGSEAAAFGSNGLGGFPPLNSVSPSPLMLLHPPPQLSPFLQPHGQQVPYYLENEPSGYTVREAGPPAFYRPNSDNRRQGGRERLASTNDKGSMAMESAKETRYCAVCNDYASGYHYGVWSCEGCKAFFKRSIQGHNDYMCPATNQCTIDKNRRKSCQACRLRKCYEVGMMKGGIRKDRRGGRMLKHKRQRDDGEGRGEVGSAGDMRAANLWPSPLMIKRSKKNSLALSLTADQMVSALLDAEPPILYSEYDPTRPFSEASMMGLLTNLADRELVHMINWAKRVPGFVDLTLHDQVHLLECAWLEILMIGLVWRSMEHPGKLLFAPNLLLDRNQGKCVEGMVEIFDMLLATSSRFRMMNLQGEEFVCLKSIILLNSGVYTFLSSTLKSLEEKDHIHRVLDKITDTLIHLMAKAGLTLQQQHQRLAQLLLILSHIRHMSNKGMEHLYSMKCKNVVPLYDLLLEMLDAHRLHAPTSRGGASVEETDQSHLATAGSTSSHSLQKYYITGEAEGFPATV
Chain of Nuclear receptor subfamily 1 group I member 3 (Homo sapiens) (Q14994 whole entry, looked up, the tested form may be a part): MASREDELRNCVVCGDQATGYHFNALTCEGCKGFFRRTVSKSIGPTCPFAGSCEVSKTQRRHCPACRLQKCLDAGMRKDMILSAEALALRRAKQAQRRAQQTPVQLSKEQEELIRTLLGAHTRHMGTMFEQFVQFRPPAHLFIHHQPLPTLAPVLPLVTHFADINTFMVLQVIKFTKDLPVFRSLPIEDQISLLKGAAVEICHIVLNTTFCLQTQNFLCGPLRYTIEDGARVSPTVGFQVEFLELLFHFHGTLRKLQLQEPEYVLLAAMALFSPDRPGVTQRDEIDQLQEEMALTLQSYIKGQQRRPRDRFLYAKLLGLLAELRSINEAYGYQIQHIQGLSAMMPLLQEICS
Chain of Signal transducer and activator of transcription 3 (Homo sapiens) (P40763 whole entry, looked up): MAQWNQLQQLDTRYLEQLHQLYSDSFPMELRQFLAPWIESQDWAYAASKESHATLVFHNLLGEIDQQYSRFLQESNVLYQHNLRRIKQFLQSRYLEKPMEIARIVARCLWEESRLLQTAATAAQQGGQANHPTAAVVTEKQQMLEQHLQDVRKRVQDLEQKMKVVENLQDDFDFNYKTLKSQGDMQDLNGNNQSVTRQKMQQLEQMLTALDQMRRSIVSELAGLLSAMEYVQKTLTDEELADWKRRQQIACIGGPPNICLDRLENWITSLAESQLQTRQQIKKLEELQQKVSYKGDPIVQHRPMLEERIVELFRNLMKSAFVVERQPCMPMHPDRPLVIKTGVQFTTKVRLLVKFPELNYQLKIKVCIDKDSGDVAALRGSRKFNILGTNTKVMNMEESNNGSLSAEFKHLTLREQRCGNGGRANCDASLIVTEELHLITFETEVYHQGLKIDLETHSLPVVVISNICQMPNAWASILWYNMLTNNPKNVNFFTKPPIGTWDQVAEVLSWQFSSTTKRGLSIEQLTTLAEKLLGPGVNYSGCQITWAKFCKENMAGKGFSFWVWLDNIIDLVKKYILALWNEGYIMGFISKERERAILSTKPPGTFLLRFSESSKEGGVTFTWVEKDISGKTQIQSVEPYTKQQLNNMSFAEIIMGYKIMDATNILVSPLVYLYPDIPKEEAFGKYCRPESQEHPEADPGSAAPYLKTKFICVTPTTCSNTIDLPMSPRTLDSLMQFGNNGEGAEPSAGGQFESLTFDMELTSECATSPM

ClCCCCl
inactive: [1] | [2] | [3] | [4] | [5] | [6] | [7] | [8]

Cc1cc(-c2cc(C)c(N)c(C)c2)cc(C)c1N
inactive: [1] | [2] | [3] | [4] | [5] | [9] | [7] | [8] | [10]

CC(C)(C)c1ccc(CCOc2ncnc3ccccc23)cc1
inactive: [1] | [2] | [3] | [4] | [5] | [9] | [7] | [8] | [10]

NC(=O)c1ccc(N)nc1
inactive: [1] | [2] | [3] | [4] | [5] | [9] | [7] | [8]

CC(=O)CN(CC(C)=O)N=O
inactive: [1] | [2] | [3] | [4] | [5] | [9] | [6] | [10]

COC(=O)c1cc(Oc2ccc(Cl)cc2Cl)ccc1[N+](=O)[O-]
inactive: [1] | [2] | [3] | [5] | [9] | [8] | [10]
active: [4] 27.1 µM | [7] 10.8 µM

CN(C)CCN(C)C
inactive: [1] | [2] | [3] | [4] | [5] | [9] | [7] | [10]

C=CC(=O)NC(C)(C)CC(C)=O
inactive: [1] | [2] | [3] | [4] | [5] | [9] | [7] | [8]

c1ccc(-c2cccc(-c3ccccc3)c2)cc1
inactive: [1] | [2] | [3] | [4] | [5] | [9]
active: [6] 56.6 µM | [10] 27.3 µM

Cc1cc(C(F)(C(F)(F)F)C(F)(F)F)ccc1NC(=O)c1cccc(I)c1C(=O)NC(C)(C)CS(C)(=O)=O
inactive: [1] | [2] | [3] | [4] | [5] | [9] | [6] | [10]

Nc1ccc(Br)cc1
inactive: [1] | [2] | [3] | [4] | [5] | [9] | [6] | [10]

CCCCC(CC)C(=O)Cl (configuration not stated)
inactive: [1] | [2] | [3] | [4] | [5] | [9] | [6] | [10]

COc1ccccc1N
inactive: [1] | [2] | [3] | [4] | [5] | [6]

ClCc1ccccc1CCl
active: [1] 33.4 µM | [3] 33.4 µM | [5] 22.4 µM | [9] 16.5 µM | [7] 13.5 µM
inactive: [2] | [4] | [8] | [10]

Cc1cc(SCc2sc(-c3ccc(C(F)(F)F)c(F)c3)nc2C)ccc1OCC(=O)O
active: [4] 23 µM | [5] 24.8 µM | [9] 15.5 µM | [7] 9.54 µM
inactive: [1] | [2] | [3]

N#CS
inactive: [1] | [2] | [3] | [4] | [5] | [6] | [7]

CCCCCCCCCCCCCCC(Br)C(=O)O (configuration not stated)
active: [4] 110 µM | [9] 129 µM | [7] 162 µM
inactive: [1] | [2] | [3] | [5]

O=S(=O)(Oc1ccc(Cl)cc1)c1ccc(Cl)cc1
active: [7] 10.4 µM | [10] 10.7 µM
inactive: [1] | [2] | [3] | [4] | [5] | [9] | [8]

CC[N+](CC)(CC)CC
inactive: [1] | [2] | [3] | [4] | [5] | [9] | [7] | [8]
